{
  "source": "paper PMC5892938",
  "about": "“SARNAclust: Semi-automatic detection of RNA protein binding motifs from immunoprecipitation data”",
  "note": "In all, about 11,000 sequences were measured (“log2 fold change”: median about 0.00022, highest 2% from about 0.34 on). The list shows a part of the results.",
  "data": [
    {"molecular_target": "GST-SBP-SLBP (stem-loop binding protein) (Homo sapiens, UniProt Q14493 1-270)", "experiment": "targeted RNA Bind-n-Seq; RBNS binding buffer: 25 mM Tris pH 7.5, 150 mM KCl, 3 mM MgCl2, 0.1% Tween, 0.5 mg/mL BSA, 1 mM DTT; 27 nM protein, 750 pM RNA pool; temperature not stated; high values mean tight binding", "conditions": "protein: recombinant; tags: N-terminal GST and SBP (pGEX6P1-SBP); structured_RNA", "outline": "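Read counts per sequence supply the binding signal, defined as the DEseq fold change on a binary-logarithm scale. These counts came from RNA of a designed, T7-transcribed oligo pool at 750 pM that bound 27 nM of GST-SBP-tagged protein, made in Rosetta(DE3) pLysS E. coli and glutathione-purified, in RBNS binding buffer. The bound RNA was reverse transcribed with a 10-nucleotide barcoded primer, PCR-amplified and sequenced on a MiSeq with 200-cycle paired-end reads, then processed with FLASH and HISAT2 and collapsed by barcode.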", "units": {"binding signal": "log2 fold change"}, "values": [
      {"sequence": "GGUCACGUCUCAAUCAACUCCUCGGAGGGGGGGAAAACCCCUUUACCCUCAUAUUCAACAGCUCGCAGUCAAG", "binding signal": "0.374 ± 0.433"},
      {"sequence": "GGUCACGUCUCAAUCAACUCUCCAGAGGGGGGGAAAACCCCUUUACCCUCACAUUCAACAGCUCGCAGUCAAG", "binding signal": "0.328 ± 0.444"},
      {"sequence": "GGUCACGUCUCAAUCAACUCCUCGGAGGGGGGGAAAACCCCUUUACCCUCACAUUCAACAGCUCGCAGUCAAG", "binding signal": "0.424 ± 0.434"},
      {"sequence": "GGUCACGUCUCAAUCAACUCCACAGAGGGGGGGAAAACCCCUUUGCCCUCCAUAUCAACAGCUCGCAGUCAAG", "binding signal": "0.437 ± 0.447"},
      {"sequence": "GGUCACGUCUCAAUCAACUCAGAAGAGGGGGGGAAAACCCCUUUGCCCUCCAUAUCAACAGCUCGCAGUCAAG", "binding signal": "0.327 ± 0.401"},
      {"sequence": "GGUCACGUCUCAAUCAACUCCCCAGAGGGGGGGAAAACCCCUUUGCCCUCAAUAUCAACAGCUCGCAGUCAAG", "binding signal": "0.552 ± 0.441"},
      {"sequence": "GGUCACGUCUCAAUCAACUCUCCAGAGGGGGGGAAAACCCCUUUGCCCUCCACAUCAACAGCUCGCAGUCAAG", "binding signal": "0.318 ± 0.411"},
      {"sequence": "GGUCACGUCUCAAUCAACUCCUCAGAGGGGGGGAAAACCCCUUUGCCCUCCAAAUCAACAGCUCGCAGUCAAG", "binding signal": "0.317 ± 0.412"},
      {"sequence": "GGUCACGUCUCAAUCAACUCAUCAGAGGGGGGGAAAACCCCUUUGCCCUCCACAUCAACAGCUCGCAGUCAAG", "binding signal": "0.401 ± 0.446"},
      {"sequence": "GGUCACGUCUCAAUCAACUCAUUUCCCAGGGAAAGCCCUGGUAAUCUCAACAGCUCGCAGUCAAG", "binding signal": "0.334 ± 0.275"},
      {"sequence": "GGUCACGUCUCAAUCAACUCAAUCCCCAGGGAAAUCCCUGGCUUACUCAACAGCUCGCAGUCAAG", "binding signal": "0.371 ± 0.289"},
      {"sequence": "GGUCACGUCUCAAUCAACUCUAUCCCCAGGGAAAGCCCUGGCUUACUCAACAGCUCGCAGUCAAG", "binding signal": "0.3 ± 0.283"},
      {"sequence": "GGUCACGUCUCAAUCAACUCUAUCCCCAGGGAAACCCCUGGCUUACUCAACAGCUCGCAGUCAAG", "binding signal": "0.376 ± 0.273"},
      {"sequence": "GGUCACGUCUCAAUCAACUCAUUCCCCAGGGAAAGCCCUGGCUUUUUCAACAGCUCGCAGUCAAG", "binding signal": "0.512 ± 0.316"},
      {"sequence": "GGUCACGUCUCAAUCAACUCAUCCCCCAGGGAAAGCCCUGGCUUACUCAACAGCUCGCAGUCAAG", "binding signal": "0.352 ± 0.269"},
      {"sequence": "GGUCACGUCUCAAUCAACUCAUCCCCCAGGGAAAUCCCUGGCUUACUCAACAGCUCGCAGUCAAG", "binding signal": "0.468 ± 0.259"},
      {"sequence": "GGUCACGUCUCAAUCAACUCAGUCCCCAGGGAAAGCCCUGGCAUAUUCAACAGCUCGCAGUCAAG", "binding signal": "0.34 ± 0.375"},
      {"sequence": "GGUCACGUCUCAAUCAACUCAUCUUCCAGGGAAAGCCCUGGCUUUCUCAACAGCUCGCAGUCAAG", "binding signal": "0.425 ± 0.292"},
      {"sequence": "GGUCACGUCUCAAUCAACUCAGUUCCCAGGGAAAGCCCUGGCAUUUUCAACAGCUCGCAGUCAAG", "binding signal": "0.449 ± 0.362"},
      {"sequence": "GGUCACGUCUCAAUCAACUCAAUCCCCAGGGAAAUCCCUGGUUUACUCAACAGCUCGCAGUCAAG", "binding signal": "0.393 ± 0.26"},
      {"sequence": "GGUCACGUCUCAAUCAACUCAACUCCCAGGGAAAUCCCUGGUUAUCUCAACAGCUCGCAGUCAAG", "binding signal": "0.334 ± 0.284"},
      {"sequence": "GGUCACGUCUCAAUCAACUCUUUUUCCAGGGAAAGCCCUGGCUAUGUCAACAGCUCGCAGUCAAG", "binding signal": "0.31 ± 0.256"},
      {"sequence": "GGUCACGUCUCAAUCAACUCUUUUUCCAGGGAAAGCCCUGGCAUGUUCAACAGCUCGCAGUCAAG", "binding signal": "0.337 ± 0.241"},
      {"sequence": "GGUCACGUCUCAAUCAACUCUUCUUCCAGGGAAAGCCCUGGCUAUUUCAACAGCUCGCAGUCAAG", "binding signal": "0.333 ± 0.251"},
      {"sequence": "GGUCACGUCUCAAUCAACUCUAUCUCCAGGGAAAGCCCUGGUUAUCUCAACAGCUCGCAGUCAAG", "binding signal": "0.334 ± 0.307"},
      {"sequence": "GGUCACGUCUCAAUCAACUCUAUCUCCAGGGAAAACCCUGGCUAUUUCAACAGCUCGCAGUCAAG", "binding signal": "0.433 ± 0.244"},
      {"sequence": "GGUCACGUCUCAAUCAACUCUAUCUCCAGGGAAACCCCUGGCAAACUCAACAGCUCGCAGUCAAG", "binding signal": "0.323 ± 0.268"},
      {"sequence": "GGUCACGUCUCAAUCAACUCUAUCUCCAGGGAAAGCCCUGGCUUACUCAACAGCUCGCAGUCAAG", "binding signal": "0.329 ± 0.278"},
      {"sequence": "GGUCACGUCUCAAUCAACUCAAUCUCCAGGGAAAGCCCUGGCUAACUCAACAGCUCGCAGUCAAG", "binding signal": "0.405 ± 0.277"},
      {"sequence": "GGUCACGUCUCAAUCAACUCAUCCUCCAGGGAAACCCCUGGCUAUCUCAACAGCUCGCAGUCAAG", "binding signal": "0.3 ± 0.279"},
      {"sequence": "GGUCACGUCUCAAUCAACUCAUCCUCCAGGGAAACCCCUGGCUAUUUCAACAGCUCGCAGUCAAG", "binding signal": "0.363 ± 0.269"},
      {"sequence": "GGUCACGUCUCAAUCAACUCUAUCUCCAGGGAAACCCCUGGCUAACUCAACAGCUCGCAGUCAAG", "binding signal": "0.366 ± 0.263"},
      {"sequence": "GGUCACGUCUCAAUCAACUCAUCCUCCAGGGAAAACCCUGGCAUAUUCAACAGCUCGCAGUCAAG", "binding signal": "0.384 ± 0.243"},
      {"sequence": "GGUCACGUCUCAAUCAACUCAUCUCCCAGGGAAAACCCUGGCUAUCUCAACAGCUCGCAGUCAAG", "binding signal": "0.3 ± 0.284"},
      {"sequence": "GGUCACGUCUCAAUCAACUCUAUCCCCAGGGAAAACCCUGGCUAUCUCAACAGCUCGCAGUCAAG", "binding signal": "0.336 ± 0.26"},
      {"sequence": "GGUCACGUCUCAAUCAACUCUAUCUCCAGGGAAAACCCUGGCUAACUCAACAGCUCGCAGUCAAG", "binding signal": "0.369 ± 0.3"},
      {"sequence": "GGUCACGUCUCAAUCAACUCAUUUUCCAGGGAAAUCCCUGGCAUAUUCAACAGCUCGCAGUCAAG", "binding signal": "0.33 ± 0.202"},
      {"sequence": "GGUCACGUCUCAAUCAACUCUUAAGAGGGGGGGAAAACCCCUUUGCCCUCACACUCAACAGCUCGCAGUCAAG", "binding signal": "0.323 ± 0.393"},
      {"sequence": "GGUCACGUCUCAAUCAACUCUCUAGAGGGGGGGAAAACCCCUUUGCCCUCACACUCAACAGCUCGCAGUCAAG", "binding signal": "0.353 ± 0.4"}
    ]}
  ]
}
